For this assay, the target named is Estrogen receptor beta (Homo sapiens) (UniProt Q92731). As to the kind of experiment: ERbeta ligand binders by competition, primary screen, cell-based, Cos7 ERbeta-GFP, flow cytometry (AID 1210).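 Note: 0% = DMSO vehicle wells and 100% = complete loss of labeled estradiol signal.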 The note with it: fluorescent estrogen binding, stronger effect = higher value.
[1] abbreviates: ligand binding inhibition, at 0.1 µM.

Active and inactive are the calls of the source.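 Rule for the calls: active = blocks over 70% of labeled estradiol binding at 10 µM, or over a set limit at 100 nM; inactive = the rest.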

Estrogen receptor beta (Homo sapiens), sequence (Q92731 whole entry, looked up): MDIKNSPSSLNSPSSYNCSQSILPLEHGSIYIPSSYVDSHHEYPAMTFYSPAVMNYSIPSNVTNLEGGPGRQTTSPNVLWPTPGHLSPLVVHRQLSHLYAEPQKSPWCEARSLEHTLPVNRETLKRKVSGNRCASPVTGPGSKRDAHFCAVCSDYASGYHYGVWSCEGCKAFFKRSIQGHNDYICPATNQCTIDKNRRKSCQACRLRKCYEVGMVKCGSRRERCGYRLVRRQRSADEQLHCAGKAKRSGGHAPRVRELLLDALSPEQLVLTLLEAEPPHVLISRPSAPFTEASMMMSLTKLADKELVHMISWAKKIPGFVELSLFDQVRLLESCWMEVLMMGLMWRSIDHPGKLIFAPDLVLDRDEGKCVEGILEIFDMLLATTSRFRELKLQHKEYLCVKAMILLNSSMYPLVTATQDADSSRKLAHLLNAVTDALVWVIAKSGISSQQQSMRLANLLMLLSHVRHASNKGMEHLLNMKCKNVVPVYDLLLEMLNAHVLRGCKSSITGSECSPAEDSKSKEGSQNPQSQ

As for `COc1ccc(OC)c(C(=O)CSc2nnc(-c3ccc(OC)c(OC)c3)o2)c1`, the inhibition (in general, the change of the read-out against control, counted positive when it falls) was 49% (inactive) (at 10 µM) and 12% under setting [1].

For the compound `Cc1cc(C(=O)O)ccc1-n1c(C)ccc1C`, the inhibition is 69% (inactive) (at 10 µM) and 49% under setting [1].

As for `CCCC1=NN2C(=N)/C(=C\c3ccc(SCc4ccco4)o3)C(=O)N=C2S1`, the inhibition (at 10 µM) is 13% (inactive) and the inhibition under setting [1] worked out at 17%.

Take `C=CCn1c(COc2ccccc2F)nnc1SCC(=O)NC(=O)NCc1ccco1`: the inhibition was 24% (inactive) (at 10 µM) and 2% under setting [1].

Take `CSc1nc2c(c(=O)[nH]1)C(c1cccs1)C1=C(CCCC1=O)N2` (stereo unspecified): the inhibition (at 10 µM) is 71% (active) and the inhibition under setting [1] came to 33%.

In the case of `CN(CC(=O)NC(=O)NCc1ccco1)Cc1nc2ccccc2c(=O)[nH]1`, the inhibition is 14% (inactive) (at 10 µM) and 53% under setting [1].

Take `Cc1ccc(OCc2ccoc2C(=O)O)cc1C`: the inhibition runs as follows: (at 10 µM) 0% (inactive); under setting [1], 8%.

Regarding `Cc1csc2nc(CCNS(=O)(=O)c3ccc4c(c3)OCCO4)cn12`, the inhibition is 13% (active) (at 10 µM) and 87% under setting [1].

Turning to `Cc1cccc(N2CCN(C(=O)c3cc4c(=O)n(C)c5ccccc5c4n3C)CC2)c1C`, the inhibition (at 10 µM) is 46% (inactive) and the inhibition under setting [1] came out at 27%.

Take `O=S(=O)(/N=C(/Sc1ccccc1)c1ccccc1)c1ccccc1`: the inhibition runs as follows: (at 10 µM) 32% (inactive); under setting [1], 20%.

With `CCN(c1ccccc1)S(=O)(=O)c1ccc2[nH]cc(C(=O)NCCOC)c(=O)c2c1`, the inhibition is, setting by setting: (at 10 µM) 35% (inactive); under setting [1], 30%.

Turning to `Cc1ccc(C(=O)CSC2=C(C#N)C(c3ccco3)CC(=O)N2)c(C)c1` (stereo unspecified), the inhibition is 54% (inactive) (at 10 µM) and 14% under setting [1].

In the case of `O=C1C2C3C=CC(C3)C2C(=O)N1c1cccc2cccnc12` (stereo unspecified), the inhibition is 55% (inactive) (at 10 µM) and 51% under setting [1].

As for `Cc1cs/c(=N\N=C\c2ccc(O)cc2)n1Cc1ccco1`, the inhibition is 45% (inactive) (at 10 µM) and 21% under setting [1].

For the compound `CCOC(=O)Cn1cnc2sc3c(c2c1=O)CCC3`, the inhibition was 37% (inactive) (at 10 µM) and 28% under setting [1].

As for `CCc1oc2ccccc2c1C(=O)c1cc(Br)c(O)c(Br)c1`, the inhibition is 45% (inactive) (at 10 µM) and 9% under setting [1].

With `Cc1cc(-c2nnc3sc(-c4ccc(Cl)cc4Cl)nn23)n[nH]1`, the inhibition by setting is: (at 10 µM) 32% (inactive); under setting [1], 38%.

Turning to `Cn1cccc1/C=C1\SC(=O)N(c2ccc(O)cc2)C1=O`, the inhibition is 31% (inactive) (at 10 µM) and 7% under setting [1].

Regarding `CC1(C)N=C(N)N=C(N)N1c1ccc(C(=O)O)cc1`, the inhibition runs as follows: (at 10 µM) 22% (inactive); under setting [1], 11%.

Consider `COc1ccc(OC)c(C2Nc3c(Cl)ccc(C(=O)O)c3C3C=CCC32)c1` (stereo unspecified), for which the inhibition is, setting by setting: (at 10 µM) 0% (inactive); under setting [1], 52%.

For `CCO/C([O-])=N/c1c[n+](N2CCOCC2)no1`, the inhibition is 21% (inactive) (at 10 µM) and 44% under setting [1].

Turning to `Cc1cc(C)c2c(c1)NC(c1cc3c(cc1Br)OCO3)C1CC=CC21` (stereo unspecified), the inhibition reads like this: (at 10 µM) 42% (inactive); under setting [1], 46%.

Turning to `Cc1csc(C(C#N)C(=O)c2ccncc2)n1` (stereo unspecified), the inhibition is 13% (inactive) (at 10 µM) and 4% under setting [1].

In the case of `Cc1oc2c(C)c(O)ccc2c(=O)c1-c1ccc2ccccc2n1`, the inhibition by setting is: (at 10 µM) 15% (inactive); under setting [1], 54%.

`O=c1c2c([nH]c3ccccc13)C(=C1CCCC1)CC2`: the inhibition by setting is: (at 10 µM) 42% (inactive); under setting [1], 11%.

With `O=C(Cc1cccs1)Nc1ccc(-c2nnn(CC(=O)N3CCOCC3)n2)cc1`, the inhibition (at 10 µM) was 30% (inactive) and the inhibition under setting [1] was found to be 2%.

As for `CCOc1ccccc1N1CSC2=C(C#N)C(c3c(OC)ccc4ccccc34)CC(=O)N2C1` (stereo unspecified), the inhibition by setting is: (at 10 µM) 35% (inactive); under setting [1], 28%.

For `COc1ccc2cc3c(N)nn(C(=O)Cc4ccc(Cl)cc4)c3nc2c1`, the inhibition (at 10 µM) was 37% (inactive) and the inhibition under setting [1] is 12%.

Regarding `COc1ccc(-c2nnc(-c3cc4c(ccc5ccccc54)oc3=O)o2)cc1`, the inhibition is 33% (inactive) (at 10 µM) and 6% under setting [1].

As to `Oc1ccc(-c2nnc(-c3ccccc3)c(-c3ccccc3)n2)cc1`, the inhibition reads like this: (at 10 µM) 38% (inactive); under setting [1], 25%.

On to `Cc1ccsc1/C=C(\C(=O)c1ccc(OC(C)C)cc1)c1nc2ccccc2o1`, for which the inhibition by setting is: (at 10 µM) 34% (inactive); under setting [1], 60%.

On to `CC1CCN(S(=O)(=O)c2ccc(NC(=O)Cc3cccs3)cc2)CC1`, for which the inhibition (at 10 µM) is 36% (inactive) and the inhibition under setting [1] came out at 33%.

In the case of `Cc1ccccc1NC(=O)CSc1nnc(-c2ccco2)c(-c2ccco2)n1`, the inhibition (at 10 µM) was 31% (inactive) and the inhibition under setting [1] came out at 27%.

Regarding `Cc1c(N=Cc2ccc(O)c(Br)c2)cccc1[N+](=O)[O-]`, the inhibition by setting is: (at 10 µM) 33% (inactive); under setting [1], 34%.

As for `Cc1cc(C)c2c(c1)[C@@H]1C=CC[C@@H]1[C@H](c1ccc(S(=O)(=O)N3CCOCC3)cc1)N2`, the inhibition by setting is: (at 10 µM) 35% (inactive); under setting [1], 48%.

As to `CCSc1nc2c(cnn2-c2ccc(C)cc2)c(=O)[nH]1`, the inhibition by setting is: (at 10 µM) 31% (inactive); under setting [1], 29%.

For `O=C(NNC(=O)c1ccc(SCC2CCCO2)c([N+](=O)[O-])c1)c1ccc(Cl)c([N+](=O)[O-])c1` (stereo unspecified), the inhibition (at 10 µM) is 0% (inactive) and the inhibition under setting [1] came to 4%.

With `COc1ccc(C(Nc2ccccn2)c2oc(CO)cc(=O)c2O)cc1` (stereo unspecified), the inhibition is 75% (active) (at 10 µM) and 40% under setting [1].

For `Cc1cc(C)c(S(=O)(=O)/N=C2\C=CC(=O)C(Cl)=C2)c(C)c1`, the inhibition is, setting by setting: (at 10 µM) 0% (inactive); under setting [1], 16%.

With `O=C(Cc1cccs1)Nc1nnc(Cc2ccccc2)s1`, the inhibition was 18% (inactive) (at 10 µM) and 29% under setting [1].

`Oc1ccc(-c2csc(-c3c[nH]c4ccccc34)n2)c(O)c1`: the inhibition (at 10 µM) was 81% (active) and the inhibition under setting [1] was found to be 29%.

Turning to `Cn1c(SCC(=O)Nc2sccc2C#N)nnc1-c1ccccc1`, the inhibition was 12% (inactive) (at 10 µM) and 13% under setting [1].

Regarding `COc1ccc(C)cc1-n1nnnc1SCC(=O)NC(=O)NCc1ccco1`, the inhibition by setting is: (at 10 µM) 61% (inactive); under setting [1], 12%.

Source of the values: PubChem BioAssay AID1210 (NMMLSC, 2008).
